HTT aggregate: reduces HttQ103-GFP aggregates in PC12 cells | PC12 HttQ103-GFP aggregates, Acumen cytometry, 40 h | Potency, µM (titrated, usually from 46.1 µM), for inactives: at the highest dose activity change, negative = inhibition, actives largely listed as inhibitors | actives 1.1% (n = 220,000); note: % is set by controls: 0 for no effect and ±100 for the full control effect; nearly all actives have a fitted effect of over 60% in size
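Steps: seed 1500 PC12 HTTQ103-GFP cells/well; add tebufenozide, 100 nM final; add compound titration; add ATPLite reagent; quantify GFP aggregates by laser scanning cytometry.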
ERK EGF block: EGF-driven ERK pathway inhibition | AID 1454 | Potency, µM (series often up to 11.5 µM), without a hit: at the highest dose activity change, negative = inhibition, hits mostly inhibitors | actives 0.41% (n = 130,000) | HEK293-V1b, EGF-stimulated phospho-ERK AlphaScreen;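 note: plate controls were stimulated vehicle wells for no effect and unstimulated vehicle basal for full effect; nearly all actives have a fitted effect of over 55% in size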
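Compounds are titrated over HEK293-V1b cells kept overnight in 1% FBS. After 30 min at 37C, EGF (25 nM final) triggers ERK phosphorylation for 5 min, measured by AlphaScreen in lysates.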
HTT ATP protect: protects HTT-Q103 PC12 cells, measured by ATP | AID 1471 | PC12 HTT-Q103 induced, cytoprotection, ATP luminescence, 40 h | actives 0.14% (n = 230,000) | Potency, µM (titrated, usually from 56.4 µM), for inactives: cytoprotection (ATP increase), most hits filed as activators; note: % of control where 0% means no effect; nearly all actives have a fitted effect of over 45% in size
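Huntington model: PC12 line, ecdysone-inducible HTTQ103 exon1–GFP, tebufenozide 100 nM. Test articles in a dose series. Endpoint luminescence from cellular ATP.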
* hit, by the source's call; ? = inconclusive; nt = not tested or not shown; [ ] = dose if it differs, or a comment. Shown are actives, neighbours in structure and some others; about 1.4% of the full set was active somewhere. Calls come from the whole dose curve; as a rule, active = well fitted curve in the direction sought with a large enough effect; inconclusive = small, poorly fitted or top-dose-only effect, or another doubt; inactive = no such curve, though single readings can be large; an effect the other way counts as inactive or inconclusive. Potency is the fitted concentration of half-maximal effect.

SMILES	HTT aggregate	ERK EGF block	HTT ATP protect
COc1ccc(-c2coc3ccc(O[C@@H]4O[C@@H](COC(C)=O)[C@@H](OC(C)=O)[C@@H](OC(C)=O)[C@H]4OC(C)=O)cc3c2=O)cc1	nt	nt	-38%
COC(=O)[C@@]1(Cc2ccc(OC)cc2)[C@@H]2[C@@H](CC(=O)[C@H]2CC(=O)C(=O)N2CCCC2)CN1C(=O)c1ccccc1	nt	3%	9%
C=Cc1ccc(C=C)cc1	nt	nt	0%
CN(C)c1ccc(N=Nc2ccccc2C(=O)OCC(=O)N(C)c2ccccc2)cc1	8%	10µM*	-42%[10 µM]
O=C(C[N+]12CN3CN(CN(C3)C1)C2)c1ccc(-c2ccccc2)cc1	nt	nt	-7%[10 µM]
CCCC(=O)Nc1ncnc2c1ncn2[C@@H]1O[C@H]2COP(=O)(O)O[C@@H]2[C@@H]1OC(=O)CCC	nt	-3%[25.7 µM]	15%[40.3 µM]
NCCNC(=O)c1ccc(Cl)cn1	31%	nt	35%
CCn1c(C)nc2cc(C(=O)N/N=C/c3ccc(O)c(O)c3O)ccc21	12%[9.22 µM]	?	-26%
N#CC(C#N)=C1C=CC=CN1/C(=C\c1ccco1)C(=O)c1ccc(-c2ccccc2)cc1	7.1µM*	?	4%[10 µM]
Cc1[nH]n(-c2ccccc2)c(=O)c1N=Nc1ccc2c(c1)OCCO2	31%	13µM*	nt
O=P1(O)Oc2c(c(-c3ccccc3)cc3ccc4ccccc4c23)-c2c(-c3ccccc3)cc3ccc4ccccc4c3c2O1	nt	-2%	-19%
COc1ccc(C(C)(C)C)cc1NC(=O)c1c(C)noc1C	0.56µM*	nt	0%
Cc1ccc(N(C)C(=O)N2CCN(S(=O)(=O)c3ccc(C)cc3)CC2)cc1	13%	nt	-8%
CNC(=O)[C@H]1O[C@@H](n2cnc3c(NCc4cccc(I)c4)nc(Cl)nc32)[C@H](O)[C@@H]1O	nt	nt	-57%
CCCCNc1n[n+](C)c(-c2cccc(C)c2)s1	-9%[9.22 µM]	-5%[57.5 µM]	21%[10 µM]
COc1ccc2c(c1)O[C@@H](c1ccc3c(c1)OCO3)[C@H](OC(=O)NCCOc1ccccc1)C2=O	nt	-8%	13%
Cc1cc(C)c(NC(=O)CN(CC(=O)O)CC(=O)O)c(C)c1Br	-4%	nt	-6%
CCCn1c(-c2ccc(F)cc2)nc2c(N3CCC(N(C)C)C3)nc(C)nc21 (configuration not stated)	nt	-4%	-17%
Nc1ccc(SC(F)(F)F)cc1	22%	19%	-15%[10 µM]
Cc1ccccc1N1CCN(Cc2c[nH]c3ccccc23)CC1	22µM*	nt	-53%[10 µM]
C/C(=N\NC(N)=S)C12CC3CC(CC(C3)C1)C2	-9%	nt	3.2µM*
CCCCC(=O)NC(=S)NNC(=O)c1ccc(OC)cc1	10µM*	-6%	11%[10 µM]
Cc1ccc2ncnc(Nc3ccccc3)c2c1	?	3.5µM*	-34%
N[C@H](Cn1ccc(=O)n(Cc2ccccc2C(=O)O)c1=O)C(=O)O	nt	-8%	?
CC(=O)c1cccc(N=c2scc(-c3ccc(S(=O)(=O)N4CCOCC4)cc3)n2CCO)c1	?	-1%	nt
SMILES	HTT aggregate	ERK EGF block	HTT ATP protect
Cc1cccc(N=C2NC(=O)/C(=C/c3cccs3)S2)c1	-1%	25µM*	nt
CCCCOc1cc(C[C@@H]2CNC(=O)N2)ccc1OC	nt	-7%	-15%[1.9 µM]
N#C/C(=N\Nc1cccc([N+](=O)[O-])c1)C(=O)c1ccc(Br)cc1	1.8µM*	-7%	nt
Cn1ccnc1/C(=N\NC(=O)c1ccccc1)c1cccc([N+](=O)[O-])c1	-8%	-8%	-7%
COC1=CC(=O)C[C@@H](C)[C@@]12Oc1c(Cl)c(OC)cc(OC)c1C2=O	nt	nt	-18%
Cc1ccc(-c2csc3ncnc(NCCN4CCOCC4)c23)cc1	-32%	nt	-36%
O=C(O)C(S)[C@@H](S)C(=O)O (some centres not stated)	nt	4%	?
O=C(Nc1ccc(N2CCOCC2)c(F)c1)c1ccncc1	2.2µM*	nt	-22%
CCOC(=O)N1CCN(C(=O)c2ccc(CS(=O)(=O)c3c(Cl)cccc3Cl)o2)CC1	0.0009µM*	nt	nt
COc1ccc(C(=O)c2ccc(O)cc2)c(O)c1O	nt	16%	nt
CN1CCN(c2ncc3nc(-c4ccccc4)c(=O)n(-c4ccccc4)c3n2)CC1	nt	-3%	-44%
O=[N+]([O-])c1ccc(CSc2nnc(Cc3ccccc3)o2)cc1	-14%[9.22 µM]	15%[57.5 µM]	-5%[10 µM]
Clc1cccc(Nc2ncnc3ccc(Br)cc23)c1	11µM*	nt	-52%
C[C@@H](CN(C)C[C@H]1C(=O)O[C@@H]2C[C@@]3(C)CCC[C@]4(CO4)C3CC21)[C@H](O)c1ccccc1 (some centres not stated)	nt	2%	26%
COc1ccccc1N1CCN(/N=C/C=C\c2ccccc2[N+](=O)[O-])CC1	-24%	25µM*	-27%
CCN1C(=O)/C(=C/C2=Cc3ccccc3OC2C)SC1=S (configuration not stated)	6%[9.22 µM]	16µM*	34%[10 µM]
O=C1CCC=C1C(O)c1ccc(Cl)cc1 (configuration not stated)	nt	-8%	-11%
O=C(NCc1ccccn1)c1ccc(-c2ccccc2)cc1	-1%[9.22 µM]	-2%	-1%[10 µM]
COC(=O)C/C=C/[C@@H](C)[C@H](NC(=O)OCC(Cl)(Cl)Cl)c1ccc2ccccc2c1	nt	-6%	-9%
COc1ccc(NC(=O)c2cccc(S(=O)(=O)Nc3ccc(Br)cc3)c2)cn1	?	10%	-2%[10 µM]
Cc1cc(NC(=O)CCS(=O)(=O)c2nc(-c3ccccc3)cc(C(F)(F)F)n2)no1	nt	nt	-33%
CCCCc1nc2c(c3c1C[C@H](C)OC3)CN(S(=O)(=O)c1ccccc1C(=O)OC)CC2	nt	nt	-9%[10 µM]
COc1ccc(C(=O)N/N=C/c2ccccc2C(=O)O)cc1OC	-26%[9.22 µM]	-5%[57.5 µM]	5%[10 µM]
C=CCCCCCCCCCCCC(O)CC(O)CO (configuration not stated) (tested in a mixture with another compound)	nt	13%	-23%
COC(=O)c1c[nH]n2c(=O)c(Cl)c(C)nc12	-2%	-17%	nt
SMILES	HTT aggregate	ERK EGF block	HTT ATP protect
O=C(NC[C@H]1CCCCN1)c1cc(OCC(F)(F)F)ccc1OCC(F)(F)F	nt	-19%	5%
Cn1nc(CC(=O)Nc2ccc3c(c2)OCCO3)c2ccccc2c1=O	?	nt	0%[10 µM]
COc1cc(-c2[o+]c3cc(O)cc(O)c3cc2O)cc(O)c1O	nt	nt	-4%[10 µM]
CCCNC(=O)c1c(N)n(-c2cc(OC)cc(OC)c2)c2nc3ccccc3nc12	18µM*	nt	-21%[0.074 µM]
Cc1nn(-c2ccc(F)cc2)c(Cl)c1/C=C1\C(=O)Nc2ccccc21	7%	28µM*	nt
OCCC1CN(Cc2ccccc2OC2CCCC2)CCN1Cc1ccsc1 (configuration not stated)	-2%[9.22 µM]	5%	-8%[10 µM]
Clc1ccccc1-c1cc(NCc2ccccc2)ncn1	nt	nt	-33%
c1ccc(CCc2nn3c(-c4ccncc4)nnc3s2)cc1	1.1µM*	nt	10%[10 µM]
COc1ccc2c(c1)C(=O)[C@@H](OC(=O)NS(=O)(=O)c1ccc(C)cc1)[C@H](c1ccc(OC)c(Br)c1)O2	nt	-7%	-33%
CCOCC(O)CNc1ccccc1 (configuration not stated)	-5%	9%	19%[10 µM]
Cc1cc(SCC(=O)N/N=C/c2ccc(O)cc2O)c(C)cc1Br	7.9µM*	nt	-26%

Assay outcomes: PubChem BioAssay, National Center for Advancing Translational Sciences (NCATS)
